Results on six molecules are retold here after PubChem BioAssay (EPA / NIEHS).

Assay [1] is described as follows: ATG_NF_kB_CIS: Attagene CIS-FACTORIAL HepG2 Assay for human Nuclear Factor Kappa B (NF-kB) (AID 2282991). The settings on record: HepG2 Attagene cis-factorial NF-kB reporter mRNA; actives raise or lower the signal. Summed up:
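HepG2 cells transiently transfected with multiplexed cis-element reporter units measuring endogenous transcription factor activity; reporter mRNA read 24 h after dosing by RT-PCR, fluorescent labelling, HpaI digestion and capillary electrophoresis. Bidirectional fit against DMSO baseline.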

Assay [2] in a line: ATG_Oct_MLP_CIS: Attagene CIS-FACTORIAL HepG2 Assay for human Octamer-Binding Transcription Factor (Oct) (AID 2282993). The settings on record: HepG2 Attagene cis-factorial Oct reporter, mRNA; actives raise or lower the signal. The gist of the method: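 Cells of the HepG2 line express promoter-controlled reporter sequences whose mRNA levels, after 24 h treatment, are measured by RT-PCR and capillary electrophoresis. Increases and decreases are scored relative to DMSO.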

Assay [3] has as its target Cellular tumor antigen p53 (Homo sapiens) (UniProt P04637). Put plainly: ATG_p53_CIS: Attagene CIS-FACTORIAL HepG2 Assay for human p53 Transcription Factor (AID 2282994). The settings on record: HepG2 p53 cis-element reporter, Attagene mRNA; actives raise or lower the signal. The gist of the method:
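Using HepG2 hepatoma cells carrying cis-acting multiplexed reporters, mRNA induction is detected after a 24 h exposure. Gain- and loss-of-signal responses are fitted relative to DMSO-treated cells.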

Assay [4] concerns the target human Peroxisome Proliferator-activated Receptor delta (PPARd), PPARD (gene 5467) (UniProt Q03181). Put plainly: ATG_PPARd_TRANS: Attagene TRANS-FACTORIAL HepG2 Assay for human Peroxisome Proliferator-activated Receptor delta (PPARd) (AID 2283002; active = hit-call score of the fitted dose curve at least 0.9, where 1 is the maximum). The gist of the method: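 Transient HepG2 transfection (multiple GAL4-UAS RTUs, chimeric receptor-Gal4); 24 h dosing; total RNA → oligo(dT) RT → PCR → 6-FAM primer extension → HpaI cut → CE. Positive direction vs DMSO.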

Assay [5] has as its target Peroxisome proliferator-activated receptor gamma (Homo sapiens) (UniProt P37231). The assay can be described thus: ATG_PPARg_TRANS: Attagene TRANS-FACTORIAL HepG2 Assay for human Peroxisome Proliferator-activated Receptor-gamma (PPARg) (AID 2283007; active = hit-call score of the fitted dose curve at least 0.9, where 1 is the maximum). The gist of the method:
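HepG2 cells transiently transfected with multiplexed GAL4-UAS reporter units and exogenous chimeric NR-Gal4 proteins; reporter mRNA quantified after 24 h compound exposure by RT-PCR, fluorescent labelling, HpaI digestion and capillary electrophoresis; gain-of-signal fitted versus DMSO baseline.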

For assay [6], the target named is Nuclear receptor subfamily 1 group I member 2 (Homo sapiens) (UniProt O75469). Put plainly: ATG_PXR_TRANS: Attagene TRANS-FACTORIAL HepG2 Assay for human Pregnane X Receptor (PXR) (AID 2283008; active = hit-call score of the fitted dose curve at least 0.9, where 1 is the maximum). The gist of the method:
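Fluorescence intensity of FAM-labelled, HpaI-digested reporter amplicons, separated by capillary electrophoresis, quantifies induction. HepG2 cells with PXR-Gal4 trans-reporter system were exposed 24 h; DMSO defines baseline.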

The target in assay [7] is human RAR-related Orphan Receptor beta (RORb), RORB (gene 6096) (UniProt Q92753). The assay can be described thus: ATG_RORb_TRANS: Attagene TRANS-FACTORIAL HepG2 Assay for human RAR-related Orphan Receptor beta (RORb) (AID 2283010; active = hit-call score of the fitted dose curve at least 0.9, where 1 is the maximum). Summed up: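 Readout is reporter-gene mRNA induction, detected as fluorescence after RT-PCR and capillary electrophoresis, fitted for gain of signal against DMSO controls. Transiently transfected HepG2 liver cells carrying GAL4-UAS reporter constructs were treated for 24 hours.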
Sequence of human RAR-related Orphan Receptor beta (RORb), RORB (gene 6096) (Q92753 whole entry, looked up, the tested form may be a part): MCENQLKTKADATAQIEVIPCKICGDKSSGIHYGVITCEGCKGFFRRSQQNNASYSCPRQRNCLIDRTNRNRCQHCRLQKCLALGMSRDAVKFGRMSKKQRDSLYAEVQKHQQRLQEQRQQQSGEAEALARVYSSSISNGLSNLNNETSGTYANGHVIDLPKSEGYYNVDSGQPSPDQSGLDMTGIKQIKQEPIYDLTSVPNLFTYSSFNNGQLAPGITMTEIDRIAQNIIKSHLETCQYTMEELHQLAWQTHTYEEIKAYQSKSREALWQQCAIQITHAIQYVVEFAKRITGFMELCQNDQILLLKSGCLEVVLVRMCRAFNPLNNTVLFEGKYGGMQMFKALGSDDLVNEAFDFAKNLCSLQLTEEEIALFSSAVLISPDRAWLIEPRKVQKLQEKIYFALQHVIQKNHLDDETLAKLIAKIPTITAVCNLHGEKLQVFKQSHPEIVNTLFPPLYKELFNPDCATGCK

Assay [8] has as its target human Retinoic Acid Receptor beta (RARb), RARB (gene 5915) (UniProt P10826). Put plainly: ATG_RARb_TRANS: Attagene TRANS-FACTORIAL HepG2 Assay for human Retinoic Acid Receptor beta (AID 2283004; active = hit-call score of the fitted dose curve at least 0.9, where 1 is the maximum). Summed up: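 HepG2 cells were transiently transfected with GAL4-UAS reporter units that report activity of exogenous chimeric NR-Gal4 proteins, then exposed to compound for 24 h. Reporter mRNA was quantified by RT-PCR with capillary electrophoresis fluorescence, as gain of signal over DMSO.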

In assay [9] the target is Retinoic acid receptor RXR-alpha (Homo sapiens) (UniProt P19793). The assay can be described thus: ATG_RXRa_TRANS: Attagene TRANS-FACTORIAL HepG2 Assay for human Retinoid X Receptor alpha (RXRa) (AID 2283012; active = hit-call score of the fitted dose curve at least 0.9, where 1 is the maximum). The gist of the method: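 Transient transfection of human HepG2 with multiple GAL4-UAS reporter constructs; 24 h compound exposure; total RNA isolated, reverse-transcribed, PCR-amplified, 6-FAM labelled, HpaI-cut, resolved by capillary electrophoresis. Positive-direction fit versus DMSO.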
Sequence of Retinoic acid receptor RXR-alpha (Homo sapiens) (P19793 whole entry, looked up, the tested form may be a part): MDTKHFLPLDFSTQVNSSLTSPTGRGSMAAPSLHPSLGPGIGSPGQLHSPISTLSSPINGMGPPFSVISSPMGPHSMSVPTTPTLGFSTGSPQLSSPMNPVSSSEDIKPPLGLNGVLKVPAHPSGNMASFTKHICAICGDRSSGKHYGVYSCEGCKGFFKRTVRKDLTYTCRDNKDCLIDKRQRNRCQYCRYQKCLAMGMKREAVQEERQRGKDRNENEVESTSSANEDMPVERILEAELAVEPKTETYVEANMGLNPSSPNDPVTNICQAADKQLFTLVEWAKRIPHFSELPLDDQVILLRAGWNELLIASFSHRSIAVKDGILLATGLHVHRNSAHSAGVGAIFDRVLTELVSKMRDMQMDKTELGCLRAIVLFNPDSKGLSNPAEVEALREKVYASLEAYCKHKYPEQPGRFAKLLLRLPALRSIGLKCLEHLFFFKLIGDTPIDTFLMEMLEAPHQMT

Assay [10] is described as follows: ATG_NRF2_ARE_CIS: Attagene CIS-FACTORIAL HepG2 Assay for human Nuclear Factor Erythroid 2 Related Factor 2 (NFR2) response to Antioxidant Response Elements (ARE) (AID 2282992). The following applies: HepG2 Attagene ARE/NRF2 reporter, transcription factor activity; actives raise or lower the signal. The gist of the method:
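Cis-factorial assay: transfected HepG2 reporter library, 24 h dosing, mRNA readout via RT-PCR/CE; DMSO-referenced bidirectional analysis.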

Assay [11] deals with human Peroxisome Proliferator-activated Receptor alpha (PPARa), PPARA (gene 5465) (UniProt Q07869). The assay can be described thus: ATG_PPARa_TRANS: Attagene TRANS-FACTORIAL HepG2 Assay for human Peroxisome Proliferator-activated Receptor alpha (PPARa) (AID 2283001; active = hit-call score of the fitted dose curve at least 0.9, where 1 is the maximum). The gist of the method: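 Read-out is fluorescence of reporter cDNA fragments resolved by capillary electrophoresis after RT-PCR. Human HepG2 liver cells carried transfected PPARa-Gal4 chimera and GAL4-UAS reporter units, treated 24 h; activity scored as increase over DMSO.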
Sequence of human Peroxisome Proliferator-activated Receptor alpha (PPARa), PPARA (gene 5465) (Q07869 whole entry, looked up, the tested form may be a part): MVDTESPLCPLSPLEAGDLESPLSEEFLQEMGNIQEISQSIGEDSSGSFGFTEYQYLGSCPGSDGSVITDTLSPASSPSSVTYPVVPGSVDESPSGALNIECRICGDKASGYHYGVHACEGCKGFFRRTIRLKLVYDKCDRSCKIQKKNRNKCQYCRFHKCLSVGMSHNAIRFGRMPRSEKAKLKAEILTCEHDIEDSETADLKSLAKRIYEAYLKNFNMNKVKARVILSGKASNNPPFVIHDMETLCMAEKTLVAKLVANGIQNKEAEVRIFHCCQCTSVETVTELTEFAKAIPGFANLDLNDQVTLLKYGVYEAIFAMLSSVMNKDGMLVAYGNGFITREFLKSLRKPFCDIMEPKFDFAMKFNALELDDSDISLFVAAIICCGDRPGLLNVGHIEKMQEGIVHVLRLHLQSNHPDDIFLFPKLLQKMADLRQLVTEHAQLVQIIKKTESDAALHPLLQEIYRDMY

A short description of assay [12]: BSK_3C_TissueFactor: BioMAP Diversity Plus: 3C Assay for Tissue Factor Biomarker Activity (AID 2282997). The following applies: BioMAP 3C HUVEC, tissue factor biomarker readout; actives raise or lower the signal. Summed up:
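HUVEC were treated 24 h, then surface tissue factor measured by ELISA and fitted bidirectionally against DMSO. Parallel SRB total-protein staining assessed overt cytotoxicity at the same time point.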

Assay [13] is described as follows: BSK_3C_uPAR: BioMAP Diversity Plus: 3C Assay for Urokinase-type plasminogen activator receptor (uPAR) Biomarker Activity (AID 2282998). The settings on record: BioMAP 3C HUVEC, uPAR biomarker ELISA; actives raise or lower the signal. Summed up: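 Endothelial primary cells of human umbilical vein origin received test chemical; 24 h later uPAR was assayed by ELISA. Fitting was bidirectional, DMSO as negative control.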

The nature of assay [14]: BSK_3C_VCAM1: BioMAP Diversity Plus: 3C Assay for Vascular cell adhesion molecule 1 (VCAM1) Biomarker Activity (AID 2282999). The following applies: BioMAP 3C HUVEC, VCAM1 ELISA, cytokine-stimulated; actives raise or lower the signal. The gist of the method:
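Endothelial cells from human umbilical vein are treated with test chemical. At 24 h, VCAM-1 is measured by ELISA, and responses in either direction are fitted relative to DMSO.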

A short description of assay [15]: BSK_4H_Eotaxin3: BioMAP Diversity Plus: 4H Assay for Eotaxin 3 Biomarker Activity (AID 2283000).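 For outcome: CCL26 protein level quantified by ELISA in parallel with SRB cytotoxicity check.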 The settings on record: primary human endothelial cells (HUVEC); actives raise or lower the signal. Summed up:
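Eotaxin-3 (CCL26) levels were measured by ELISA in HUVEC primary cultures 24 h post-dosing. Gain or loss of signal was fitted in both directions, with DMSO serving as baseline and negative control.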

Read-out in assay [16]: Intercellular Adhesion Molecule 1 (ICAM1), ICAM1 (gene 3383)
Put plainly: BSK_3C_ICAM1: BioMAP Diversity Plus: 3C Assay for Intercellular Adhesion Molecule 1 (ICAM1) Biomarker Activity (AID 2283003). The following applies: primary human endothelial cells (HUVEC); actives raise or lower the signal. Summed up:
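ICAM-1 levels measured by ELISA after HUVEC cultures in the 3C system had been dosed for 24 h. Gain or loss of signal relative to DMSO was fitted in both directions.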

Assay [17] is described as follows: BSK_3C_Proliferation: Cell Proliferation Assessment in the BioMAP Diversity Plus: 3C Assay (AID 2283006).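 Note: potency may reflect either rise or fall in cell number versus DMSO.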 The settings on record: primary human endothelial cells (HUVEC). The gist of the method: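 Read-out is total protein by SRB absorbance at 560 nm, taken as a proxy for relative cell number. Primary human umbilical vein endothelium cultured below confluence was dosed for 48 h, TCA-fixed and SRB-stained; curves were fitted bidirectionally versus DMSO.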

Assay [18] addresses human Retinoic Acid Receptor gamma (RARg), RARG (gene 5916) (UniProt P13631). Put plainly: ATG_RARg_TRANS: Attagene TRANS-FACTORIAL HepG2 Assay for human Retinoic Acid Receptor gamma (RARg) (AID 2283009; active = hit-call score of the fitted dose curve at least 0.9, where 1 is the maximum). Summed up: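 Transient transfection of HepG2 with multi-reporter constructs, then 24 h chemical treatment. Total RNA isolated, reverse-transcribed, PCR-amplified, fluorescently labelled and resolved by capillary electrophoresis; activity scored as mRNA induction versus DMSO.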

For assay [19], the target named is human RAR-related Orphan Receptor gamma (RORg), RORC (gene 6097) (UniProt P51449). Put plainly: ATG_RORg_TRANS: Attagene TRANS-FACTORIAL HepG2 Assay for human RAR-related Orphan Receptor gamma (RORg) (AID 2283011; active = hit-call score of the fitted dose curve at least 0.9, where 1 is the maximum). Summed up: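 HepG2 cells transiently transfected with GAL4-UAS reporter units and chimeric RORg-Gal4 construct; after 24 h chemical exposure, reporter mRNA measured by RT-PCR with fluorescent capillary electrophoresis, gain of signal fitted against DMSO.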
Sequence of human RAR-related Orphan Receptor gamma (RORg), RORC (gene 6097) (P51449 whole entry, looked up, the tested form may be a part): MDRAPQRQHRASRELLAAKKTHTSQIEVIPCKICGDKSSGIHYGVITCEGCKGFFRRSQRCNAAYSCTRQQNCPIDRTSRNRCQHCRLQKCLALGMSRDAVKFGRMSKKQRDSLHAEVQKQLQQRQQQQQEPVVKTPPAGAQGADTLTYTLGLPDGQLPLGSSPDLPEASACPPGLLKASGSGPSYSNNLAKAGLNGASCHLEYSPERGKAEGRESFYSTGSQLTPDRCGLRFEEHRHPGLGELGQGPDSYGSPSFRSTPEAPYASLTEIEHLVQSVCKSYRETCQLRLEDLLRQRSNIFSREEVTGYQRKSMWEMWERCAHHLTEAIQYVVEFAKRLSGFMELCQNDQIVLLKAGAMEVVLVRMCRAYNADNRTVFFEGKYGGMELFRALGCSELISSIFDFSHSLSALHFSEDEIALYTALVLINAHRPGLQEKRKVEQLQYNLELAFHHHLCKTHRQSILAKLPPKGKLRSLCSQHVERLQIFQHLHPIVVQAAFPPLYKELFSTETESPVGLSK

The structures appear in SMILES notation. Results filed as inconclusive are left out. Active and inactive are the calls of the source. Rule for the calls, unless noted: active = hit-call score of the fitted dose curve at least 0.9, where 1 is the maximum; inactive = score below 0.9.

Sequence of Cellular tumor antigen p53 (Homo sapiens) (P04637 whole entry, looked up): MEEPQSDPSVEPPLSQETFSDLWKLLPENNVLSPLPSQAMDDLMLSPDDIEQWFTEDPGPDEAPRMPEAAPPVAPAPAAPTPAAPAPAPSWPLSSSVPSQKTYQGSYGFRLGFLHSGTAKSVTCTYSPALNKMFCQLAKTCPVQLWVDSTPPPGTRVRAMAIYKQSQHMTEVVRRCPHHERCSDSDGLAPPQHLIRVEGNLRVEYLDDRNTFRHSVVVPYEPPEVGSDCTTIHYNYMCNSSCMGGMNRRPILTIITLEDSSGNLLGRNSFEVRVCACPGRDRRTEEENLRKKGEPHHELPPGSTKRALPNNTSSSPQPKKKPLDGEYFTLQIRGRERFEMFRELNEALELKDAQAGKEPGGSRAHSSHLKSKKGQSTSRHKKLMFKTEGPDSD
Sequence of human Peroxisome Proliferator-activated Receptor delta (PPARd), PPARD (gene 5467) (Q03181 whole entry, looked up, the tested form may be a part): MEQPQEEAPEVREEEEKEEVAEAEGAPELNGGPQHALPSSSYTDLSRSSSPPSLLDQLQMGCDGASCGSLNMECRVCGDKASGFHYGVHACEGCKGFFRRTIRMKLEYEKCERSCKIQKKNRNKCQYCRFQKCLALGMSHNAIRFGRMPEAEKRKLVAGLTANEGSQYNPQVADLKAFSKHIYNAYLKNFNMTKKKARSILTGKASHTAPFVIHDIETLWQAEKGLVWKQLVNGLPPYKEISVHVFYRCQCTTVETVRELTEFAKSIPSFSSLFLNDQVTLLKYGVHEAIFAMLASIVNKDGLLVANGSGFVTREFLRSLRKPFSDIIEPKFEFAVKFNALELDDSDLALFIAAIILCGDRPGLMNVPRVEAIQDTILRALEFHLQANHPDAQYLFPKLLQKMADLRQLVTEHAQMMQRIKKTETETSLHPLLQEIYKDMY
Sequence of Peroxisome proliferator-activated receptor gamma (Homo sapiens) (P37231 whole entry, looked up, the tested form may be a part): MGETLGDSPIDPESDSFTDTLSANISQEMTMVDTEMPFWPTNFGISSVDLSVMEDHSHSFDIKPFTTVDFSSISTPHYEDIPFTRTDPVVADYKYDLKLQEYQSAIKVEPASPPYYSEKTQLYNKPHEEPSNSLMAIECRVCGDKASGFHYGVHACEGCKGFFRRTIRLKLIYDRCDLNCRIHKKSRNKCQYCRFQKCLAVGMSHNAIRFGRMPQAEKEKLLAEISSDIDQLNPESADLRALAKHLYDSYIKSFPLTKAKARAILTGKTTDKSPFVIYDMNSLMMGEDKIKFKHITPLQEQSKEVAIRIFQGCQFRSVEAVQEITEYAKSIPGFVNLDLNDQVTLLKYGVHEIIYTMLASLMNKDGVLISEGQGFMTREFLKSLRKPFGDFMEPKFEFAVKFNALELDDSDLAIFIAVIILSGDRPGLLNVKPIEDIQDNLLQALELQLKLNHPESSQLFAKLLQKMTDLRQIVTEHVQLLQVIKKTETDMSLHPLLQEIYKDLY
Sequence of Nuclear receptor subfamily 1 group I member 2 (Homo sapiens) (O75469 whole entry, looked up, the tested form may be a part): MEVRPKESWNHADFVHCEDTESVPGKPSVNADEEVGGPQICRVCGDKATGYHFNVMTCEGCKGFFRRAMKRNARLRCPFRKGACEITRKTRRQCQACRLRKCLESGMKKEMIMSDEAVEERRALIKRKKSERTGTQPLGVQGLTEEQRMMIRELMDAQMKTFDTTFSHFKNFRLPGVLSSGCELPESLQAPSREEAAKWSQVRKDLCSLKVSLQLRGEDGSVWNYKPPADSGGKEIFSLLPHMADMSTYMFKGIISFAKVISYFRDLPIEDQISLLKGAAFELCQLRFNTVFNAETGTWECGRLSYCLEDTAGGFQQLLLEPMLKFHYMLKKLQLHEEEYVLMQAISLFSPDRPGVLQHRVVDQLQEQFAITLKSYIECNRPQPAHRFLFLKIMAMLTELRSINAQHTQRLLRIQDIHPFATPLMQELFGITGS
Sequence of human Retinoic Acid Receptor gamma (RARg), RARG (gene 5916) (P13631 whole entry, looked up): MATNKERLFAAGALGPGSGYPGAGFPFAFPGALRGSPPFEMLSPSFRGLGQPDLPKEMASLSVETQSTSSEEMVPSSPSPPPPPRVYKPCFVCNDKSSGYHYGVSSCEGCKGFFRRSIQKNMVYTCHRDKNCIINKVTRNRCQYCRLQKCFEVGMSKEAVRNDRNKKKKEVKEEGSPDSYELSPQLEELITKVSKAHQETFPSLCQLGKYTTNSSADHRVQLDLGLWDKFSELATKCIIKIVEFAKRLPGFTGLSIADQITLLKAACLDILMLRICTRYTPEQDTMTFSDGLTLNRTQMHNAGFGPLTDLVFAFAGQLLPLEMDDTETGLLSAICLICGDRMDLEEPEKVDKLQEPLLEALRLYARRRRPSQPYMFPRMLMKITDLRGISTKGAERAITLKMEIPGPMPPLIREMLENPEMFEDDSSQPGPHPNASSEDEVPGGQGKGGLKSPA
Sequence of human Retinoic Acid Receptor beta (RARb), RARB (gene 5915) (P10826 whole entry, looked up, the tested form may be a part): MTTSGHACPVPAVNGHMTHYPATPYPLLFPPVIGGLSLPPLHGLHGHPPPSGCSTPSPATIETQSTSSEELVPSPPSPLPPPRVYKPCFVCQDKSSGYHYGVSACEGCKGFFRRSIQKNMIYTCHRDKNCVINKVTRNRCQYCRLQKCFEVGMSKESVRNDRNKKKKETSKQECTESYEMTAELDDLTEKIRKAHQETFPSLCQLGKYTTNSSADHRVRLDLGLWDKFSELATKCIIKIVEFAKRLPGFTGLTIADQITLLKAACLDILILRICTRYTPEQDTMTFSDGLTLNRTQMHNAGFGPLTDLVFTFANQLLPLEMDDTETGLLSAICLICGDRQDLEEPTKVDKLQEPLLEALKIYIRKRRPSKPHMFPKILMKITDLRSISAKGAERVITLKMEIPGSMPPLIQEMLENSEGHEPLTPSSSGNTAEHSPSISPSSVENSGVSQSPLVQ

`COC(=O)Nc1cccc(OC(=O)Nc2cccc(C)c2)c1`: the molecule was called inactive in assay [1], in assay [2], in [3], in [4], in assay [5] and in [6]. For the same molecule, the call in assay [7] was inactive.
`O=C(O)c1cc(I)cc(I)c1I`: the result in assay [1], in [2], in [3], in [4], in assay [8] and in [6] was inactive. The molecule was classed as inactive in [9]. Also, the AC50 in [5] was 11.9 µM (active).
In the case of `O=C(CCl)Nc1ccccc1`, the AC50 is 2.21 µM (active) in [10], 8.75 µM (active) in assay [2], 7.86 µM (active) in [3] and 2.7 µM (active) in assay [5]. Further, the molecule was classed as inactive in assay [11], in [4] and in assay [6].
In the case of `Cc1cc(C(C)(C)c2ccc(O)c(C)c2)ccc1O`, the AC50 in [2] is 34.8 µM (active); in assay [3] it was 33.7 µM (active); in assay [12] it was 13.6 µM (active); in assay [13] it was 10 µM (active); in assay [14] it was 15 µM (active); in [17], 14.3 µM (active). In addition, the AC50 in [5] was 5.48 µM (active); in assay [6] it was 3.26 µM (active). The outcome in [15], in [4], in [16], in [18], in assay [19] and in assay [9] was inactive.
Take `O=[N+]([O-])c1ccc(Cl)c([N+](=O)[O-])c1`: the outcome in assay [10], in assay [2], in assay [3], in assay [7] and in assay [19] was inactive.
Turning to `CCOC(=O)CCN(SN(C)C(=O)Oc1cccc2c1OC(C)(C)C2)C(C)C`, the molecule was classed as inactive in assay [2], in assay [3], in [11], in [4], in assay [16] and in assay [9]. Moreover, the AC50 in assay [12] is 31.1 µM (active); in assay [13] it was 32.5 µM (active); in assay [14], 20 µM (active); in [15], 28.8 µM (active); in assay [17], 23.3 µM (active); in [5], 0.713 µM (active). Further, the AC50 in assay [6] is 14.5 µM (active).
